EBV LMP1 NFkB: inhibitors of Epstein-Barr LMP1-induced NF-kappaB reporter. LMP1-induced NF-kappaB luciferase reporter cells, luminescence. inhibition, % at 12.5 µM. actives 0.69% (n = 350,000); in the data active means inhibition above about 41%
HIF-2a block: HIF-2a inhibition; 786-0 RCC cells HIF-2a reporter, luciferase luminescence, overnight; inhibition, % at 18.8 µM; actives 0.72% (n = 360,000); AID 624352;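 active means inhibition of the luminescence signal of 40% or more relative to plate controls, in a single-dose primary screen at 18.75 µM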
KKLEB cytotox: reduces viability of KKLEB cystic fibrosis airway cells; KKLEB CF airway cells viability, ATPlite luminescence, overnight; active compounds read low; cells stimulated with P. aeruginosa culture filtrate; activity change (cytotoxicity), % at 5 µM; actives 0.36% (n = 360,000);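 active means corrected activity change at or below -50% at 5 µM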
Peg3 promoter: inhibitors of Peg3 promoter; HeLa PEG-Prom luciferase reporter, luminescence, overnight; inhibition, % at 20 µM; actives 1.7% (n = 360,000);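 active means inhibition of at least 50% at 20 µM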
CF NFkB block: inhibitors of cystic fibrosis induced NF-kB; KKLEB NF-kB-GFP reporter, PAF-induced, GFP fluorescence overnight; inhibition, % at 5 µM; actives 0.86% (n = 360,000); AID 588850;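 active means at least 50% inhibition at 5 µM, scaled per plate between neutral and stimulator controls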;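 further: PAF is a Pseudomonas aeruginosa culture filtrate used as stimulus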
MITF TRPM1 inh: inhibitors of MITF-driven TRPM1 promoter in melanoma cells; AID 488899; inhibition, % at 12.5 µM; actives 0.83% (n = 330,000); SK-MEL-5 TRPM1 promoter luciferase, 24 h;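 active means mean inhibition across replicates of 60% or more, whatever share of single replicates reaches that level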
Hits are given with their value; n = inactive; x = not tested or not shown. Most compounds without a hit are left out; they make up all but 3% or so of the library.

SMILES | EBV LMP1 NFkB | HIF-2a block | KKLEB cytotox | Peg3 promoter | CF NFkB block | MITF TRPM1 inh
O=C(N/N=C/c1sc(N2CCOCC2)nc1-c1ccccc1)c1ccccc1Cl | n | n | n | n | n | n
Cc1cc(Cl)ccc1-c1nc(NC(C)C)nc2ccsc12 | x | n | n | n | n | x
CCS(=O)(=O)CCSc1nc2ccccc2s1 | n | n | n | n | n | n
COc1cc(/C=C2\C(=O)ON=C2c2ccccc2)cc(Br)c1O | n | 51 | n | 51 | n | n
Oc1c(N=NC(=S)Nc2ccccc2F)c2ccccc2n1Cc1cccc(Cl)c1 | 44.4 | n | n | n | n | n
CCOC(=O)C1=C(C)N=c2s/c(=C\c3ccc(OCC(=O)O)cc3)c(=O)n2C1c1ccccc1OC (configuration not stated) | n | n | n | n | n | n
O=C(Nc1ccccc1Cl)C1CCCN(S(=O)(=O)c2cccc3cccnc23)C1 (configuration not stated) | n | n | n | n | n | n
CCCCCCN1C[C@H](n2cc(-c3ccc(F)cc3)nn2)[C@@H](O)C[C@@H]1c1ccc(Cl)cc1 | n | n | n | 98 | n | x
Cc1ccc(NC2=CC(=O)C(=O)c3ccccc32)c(C)c1 | n | n | n | n | 76.9 | x
Nc1sc(-c2ccccc2)cc1C(=O)N1CCN(c2ccccc2)CC1 | x | n | x | x | x | x
COc1ccc(CCNc2c3ccccc3nc3ccccc23)cc1OC | n | 51 | n | 73 | n | n
COc1nc(C)ccc1-c1noc(-c2cccnc2)n1 | n | n | n | n | n | n
CCn1c(SCC(=O)N2CCCc3ccccc32)nc2c1c(=O)n(C)c(=O)n2C | n | n | n | n | n | n
CCOc1ccc(NC(=O)CN(C)C(=O)c2cn(-c3ccc(F)cc3)nc2-c2cccc(OC)c2)cc1OCC | n | n | n | n | n | n
N#Cc1cc(C(=O)c2cc(Cl)ccc2O)cn(-c2ccccc2)c1=O | n | n | n | n | n | n
C/C(=N\NC(=O)C1COc2ccccc2O1)c1cc2ccccc2o1 (configuration not stated) | 40.5 | n | n | n | n | n
Cc1nc2c(-c3ccccc3)c(C)[nH]n2c(=O)c1Cc1ccccc1 | n | n | n | n | n | n
CCCCC1CCC(C(=O)N(CCCC)c2c(N)n(CCCC)c(=O)[nH]c2=O)CC1 (configuration not stated) | n | n | n | n | n | 91.1
O=C(NCCN1CCOCC1)c1ccc(/C=C2\Sc3ccccc3N(Cc3ccccc3F)C2=O)cc1 | n | n | n | 59 | n | n
Cc1ccc2c(c1)[C@H]1[C@H](CO2)[C@H](c2ccccc2)[C@]2(C)C(=O)Nc3ccccc3C(=O)N12 | n | n | n | n | n | n
CCOC(=O)CCSc1nc(N2CCOCC2)c2c(c1C#N)CC(C)(C)OC2 | 63.3 | n | n | n | n | n
O[C@@H](c1cc(C(F)(F)F)nc2c(C(F)(F)F)cccc12)[C@H]1CCCCN1 | n | n | n | 103 | n | n
O=c1nc(N/N=C/C=C/c2ccccc2)cn[nH]1 | 47.5 | n | n | n | n | n
Cc1ccc(S(=O)(=O)N2CCN(C(=O)COC(=O)/C=C/c3ccc(OC(F)F)cc3)CC2)cc1 | n | n | n | n | n | n
Cc1cc(NC(=O)Nc2cccc([N+](=O)[O-])c2)no1 | n | n | n | n | n | n
O=C(N/N=C/c1ccc(O)cc1O)c1ccc(CN2C(=O)c3cccc4cccc2c34)cc1 | 50.2 | n | n | n | n | n
CN(C)CCCN(C(=O)CCc1ccccc1)c1nc2ccc(Br)cc2s1 | n | n | n | 106 | n | 87
Cc1ccc(Cc2c(-c3cccc(Cl)c3)nc3c4ccccc4ccn23)cc1 | x | n | n | n | n | x
COc1ccc(/C=C/C(=O)c2ccc3c4c(cccc24)CC3)cc1 | n | n | n | n | n | n
COC(=O)C1=CN(c2ccc3c(c2)OCO3)C(N)=C(C#N)C1c1ccc(-c2ccccc2)cc1 (configuration not stated) | x | n | x | x | x | x
